Results published in the supplement of paper PMC11732987, “Enantioselective OTUD7B fragment discovery through chemoproteomics screening and high-throughput optimisation” (Communications Chemistry, 2025).

How the values were obtained:
Experiment in all cases: log2 ratio of Biotin-Ahx-Ub-VS probe labelling (fragment/DMSO); higher = less target engagement (more negative = stronger competition), active = hit call of the paper (q ≤ 0.05, log2 ratio ≤ -1)
Conditions in all cases: compound concentration: 200 uM; treatment time: 3 h
[1] = biological target: T1, ALG13 (UniProt Q9NP73)
T1 sequence (whole entry): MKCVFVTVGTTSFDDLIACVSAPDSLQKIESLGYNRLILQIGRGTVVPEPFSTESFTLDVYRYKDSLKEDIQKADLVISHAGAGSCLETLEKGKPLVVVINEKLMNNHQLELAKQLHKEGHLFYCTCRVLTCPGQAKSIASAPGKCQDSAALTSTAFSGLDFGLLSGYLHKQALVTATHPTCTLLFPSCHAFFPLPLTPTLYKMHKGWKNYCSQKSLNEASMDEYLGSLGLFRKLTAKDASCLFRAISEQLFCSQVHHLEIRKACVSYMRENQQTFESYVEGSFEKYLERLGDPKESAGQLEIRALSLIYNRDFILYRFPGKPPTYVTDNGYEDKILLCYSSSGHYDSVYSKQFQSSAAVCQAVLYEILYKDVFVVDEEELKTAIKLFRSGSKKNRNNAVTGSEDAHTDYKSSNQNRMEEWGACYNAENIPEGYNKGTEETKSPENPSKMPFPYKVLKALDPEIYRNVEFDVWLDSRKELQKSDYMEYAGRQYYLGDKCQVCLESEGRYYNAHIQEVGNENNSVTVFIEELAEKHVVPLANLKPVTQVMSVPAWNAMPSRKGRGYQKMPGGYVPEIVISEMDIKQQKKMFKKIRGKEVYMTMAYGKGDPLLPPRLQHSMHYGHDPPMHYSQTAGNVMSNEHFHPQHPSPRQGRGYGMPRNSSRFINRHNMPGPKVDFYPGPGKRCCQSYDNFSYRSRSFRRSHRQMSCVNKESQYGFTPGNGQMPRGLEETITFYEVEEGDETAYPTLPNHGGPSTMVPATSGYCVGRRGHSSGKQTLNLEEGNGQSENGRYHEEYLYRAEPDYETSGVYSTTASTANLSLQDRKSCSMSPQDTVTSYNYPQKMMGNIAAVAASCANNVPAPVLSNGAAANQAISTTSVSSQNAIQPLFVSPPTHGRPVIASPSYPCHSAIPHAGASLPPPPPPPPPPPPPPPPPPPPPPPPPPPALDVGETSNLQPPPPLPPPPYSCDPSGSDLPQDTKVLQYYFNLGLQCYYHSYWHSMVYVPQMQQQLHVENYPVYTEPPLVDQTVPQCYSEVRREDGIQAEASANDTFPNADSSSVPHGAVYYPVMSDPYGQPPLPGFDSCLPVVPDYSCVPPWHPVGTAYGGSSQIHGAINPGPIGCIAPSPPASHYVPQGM
Procedure, shortened: (§1)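 Lysate from HEK293T cells, 495 µg per sample in Tris/CHAPS/IGEPAL buffer with protease inhibitors, was treated for 3 h in triplicate with fragment at 200 µM or vehicle. Biotin-Ahx-Ub-VS was next added at 0.5 µM final for 1 h. The labelled DUBs were enriched with NeutrAvidin, digested with LysC and trypsin, and run by diaPASEF LC-MS/MS, with values given as average log2 fragment/vehicle ratios by unpaired t-test on global-median-normalised Spectronaut quantities of proteins with ≥2 unique peptides.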

[2] = biological target: ATXN3 (UniProt P54252)
Sequence of ATXN3 (P54252 whole entry): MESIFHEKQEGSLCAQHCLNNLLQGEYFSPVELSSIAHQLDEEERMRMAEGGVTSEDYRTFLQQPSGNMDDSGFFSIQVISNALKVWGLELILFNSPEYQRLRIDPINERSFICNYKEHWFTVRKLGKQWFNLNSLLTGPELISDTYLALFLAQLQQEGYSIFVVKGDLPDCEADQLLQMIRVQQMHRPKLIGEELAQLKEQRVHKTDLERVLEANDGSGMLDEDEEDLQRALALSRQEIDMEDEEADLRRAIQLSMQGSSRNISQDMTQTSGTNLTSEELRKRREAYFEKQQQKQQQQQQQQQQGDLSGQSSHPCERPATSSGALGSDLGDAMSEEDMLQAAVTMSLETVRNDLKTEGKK
Procedure, shortened: as §1

[3] = biological target: T2, BAP1 (UniProt Q92560)
T2 sequence (whole entry): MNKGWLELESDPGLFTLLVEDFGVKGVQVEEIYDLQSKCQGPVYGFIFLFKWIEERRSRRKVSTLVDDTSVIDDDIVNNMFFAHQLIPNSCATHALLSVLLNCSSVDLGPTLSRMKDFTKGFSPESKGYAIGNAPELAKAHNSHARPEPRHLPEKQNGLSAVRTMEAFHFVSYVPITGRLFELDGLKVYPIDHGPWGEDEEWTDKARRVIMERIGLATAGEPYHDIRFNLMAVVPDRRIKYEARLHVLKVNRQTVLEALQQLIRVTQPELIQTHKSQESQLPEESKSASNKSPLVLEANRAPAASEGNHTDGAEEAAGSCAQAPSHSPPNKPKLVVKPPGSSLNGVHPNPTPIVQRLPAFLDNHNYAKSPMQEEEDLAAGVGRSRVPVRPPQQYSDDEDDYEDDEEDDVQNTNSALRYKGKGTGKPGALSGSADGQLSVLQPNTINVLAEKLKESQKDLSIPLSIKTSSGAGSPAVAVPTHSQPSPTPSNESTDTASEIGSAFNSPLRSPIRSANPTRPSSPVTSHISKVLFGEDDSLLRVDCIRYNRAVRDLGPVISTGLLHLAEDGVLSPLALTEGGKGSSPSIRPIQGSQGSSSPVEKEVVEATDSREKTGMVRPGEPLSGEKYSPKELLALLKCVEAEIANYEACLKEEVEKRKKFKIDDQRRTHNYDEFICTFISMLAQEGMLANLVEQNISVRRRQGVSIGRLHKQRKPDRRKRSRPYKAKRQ
Procedure, shortened: as §1

[4] = biological target: EIF3F (UniProt O00303)
Sequence of EIF3F (O00303 whole entry): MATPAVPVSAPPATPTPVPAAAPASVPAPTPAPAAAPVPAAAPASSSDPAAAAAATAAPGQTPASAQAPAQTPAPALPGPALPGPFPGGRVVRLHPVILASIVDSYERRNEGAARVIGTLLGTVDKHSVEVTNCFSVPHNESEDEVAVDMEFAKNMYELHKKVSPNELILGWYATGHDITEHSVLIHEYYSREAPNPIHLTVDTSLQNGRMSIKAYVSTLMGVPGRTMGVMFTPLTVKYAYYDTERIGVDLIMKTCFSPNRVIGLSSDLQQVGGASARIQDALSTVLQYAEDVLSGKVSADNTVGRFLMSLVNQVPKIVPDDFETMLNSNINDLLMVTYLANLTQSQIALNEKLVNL
Procedure, shortened: as §1

[5] = biological target: EIF3H (UniProt O15372)
Sequence of EIF3H (O15372 whole entry): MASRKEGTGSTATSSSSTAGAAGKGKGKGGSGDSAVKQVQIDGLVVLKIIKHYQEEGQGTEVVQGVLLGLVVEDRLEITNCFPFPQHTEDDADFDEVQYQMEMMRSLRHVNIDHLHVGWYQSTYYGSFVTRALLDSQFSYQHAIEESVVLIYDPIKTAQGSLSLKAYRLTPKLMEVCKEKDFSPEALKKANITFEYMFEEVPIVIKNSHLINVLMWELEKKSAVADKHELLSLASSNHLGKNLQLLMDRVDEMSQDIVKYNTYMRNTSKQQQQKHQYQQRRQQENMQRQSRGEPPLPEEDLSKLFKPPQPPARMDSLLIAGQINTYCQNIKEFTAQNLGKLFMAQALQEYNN
Procedure, shortened: as §1

[6] = biological target: T3, FAM105A (UniProt Q9NUU6)
T3 sequence (whole entry): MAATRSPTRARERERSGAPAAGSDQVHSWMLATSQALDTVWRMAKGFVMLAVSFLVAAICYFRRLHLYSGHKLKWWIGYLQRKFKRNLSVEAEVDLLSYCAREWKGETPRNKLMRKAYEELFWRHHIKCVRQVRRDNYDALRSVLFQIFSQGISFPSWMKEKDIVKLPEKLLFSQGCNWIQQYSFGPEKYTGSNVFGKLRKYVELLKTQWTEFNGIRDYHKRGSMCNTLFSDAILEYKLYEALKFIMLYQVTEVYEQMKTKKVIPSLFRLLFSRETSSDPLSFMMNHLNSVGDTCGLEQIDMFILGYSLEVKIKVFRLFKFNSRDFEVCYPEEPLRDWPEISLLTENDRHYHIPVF
Procedure, shortened: as §1

[7] = biological target: OTUB1 (UniProt Q96FW1)
Sequence of OTUB1 (Q96FW1 whole entry): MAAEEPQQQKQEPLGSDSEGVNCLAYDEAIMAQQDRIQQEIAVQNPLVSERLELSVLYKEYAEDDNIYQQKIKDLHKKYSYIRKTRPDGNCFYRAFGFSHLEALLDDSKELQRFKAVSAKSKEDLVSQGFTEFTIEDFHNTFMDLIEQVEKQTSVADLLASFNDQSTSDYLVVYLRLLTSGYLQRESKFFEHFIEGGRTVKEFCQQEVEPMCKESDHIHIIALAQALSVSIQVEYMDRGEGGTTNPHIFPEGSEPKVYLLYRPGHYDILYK
Procedure, shortened: as §1

[8] = biological target: T4, OTUD4 (UniProt Q01804)
T4 sequence (whole entry): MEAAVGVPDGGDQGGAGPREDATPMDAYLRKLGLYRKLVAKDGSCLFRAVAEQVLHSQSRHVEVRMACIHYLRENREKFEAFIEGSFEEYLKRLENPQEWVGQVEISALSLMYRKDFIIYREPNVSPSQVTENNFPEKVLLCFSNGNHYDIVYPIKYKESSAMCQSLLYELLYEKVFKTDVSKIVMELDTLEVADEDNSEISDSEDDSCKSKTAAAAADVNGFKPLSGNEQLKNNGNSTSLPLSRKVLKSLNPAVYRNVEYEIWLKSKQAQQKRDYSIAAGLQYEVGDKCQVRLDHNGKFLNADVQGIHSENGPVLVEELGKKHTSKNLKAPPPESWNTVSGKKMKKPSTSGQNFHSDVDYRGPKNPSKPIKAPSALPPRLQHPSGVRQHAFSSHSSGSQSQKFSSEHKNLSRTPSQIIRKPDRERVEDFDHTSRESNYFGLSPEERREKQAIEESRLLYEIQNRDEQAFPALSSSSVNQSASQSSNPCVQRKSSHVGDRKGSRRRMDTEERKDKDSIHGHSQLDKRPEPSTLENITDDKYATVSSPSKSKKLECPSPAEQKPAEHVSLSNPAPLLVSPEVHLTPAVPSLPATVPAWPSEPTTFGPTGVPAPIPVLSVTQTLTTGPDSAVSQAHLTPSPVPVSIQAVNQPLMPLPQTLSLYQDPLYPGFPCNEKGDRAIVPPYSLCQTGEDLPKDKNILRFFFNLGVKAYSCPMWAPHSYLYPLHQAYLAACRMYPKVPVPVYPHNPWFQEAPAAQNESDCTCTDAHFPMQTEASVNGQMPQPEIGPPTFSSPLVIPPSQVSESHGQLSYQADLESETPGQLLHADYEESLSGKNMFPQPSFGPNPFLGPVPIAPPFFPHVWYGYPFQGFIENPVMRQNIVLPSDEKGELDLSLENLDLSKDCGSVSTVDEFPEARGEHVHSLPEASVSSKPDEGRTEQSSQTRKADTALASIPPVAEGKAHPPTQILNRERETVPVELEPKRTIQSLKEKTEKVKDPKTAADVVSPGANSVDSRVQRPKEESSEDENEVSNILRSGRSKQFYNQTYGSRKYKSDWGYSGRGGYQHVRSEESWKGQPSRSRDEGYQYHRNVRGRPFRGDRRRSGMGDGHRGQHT
Procedure, shortened: as §1

[9] = biological target: T5, OTUD5 (UniProt Q96G74)
T5 sequence (whole entry): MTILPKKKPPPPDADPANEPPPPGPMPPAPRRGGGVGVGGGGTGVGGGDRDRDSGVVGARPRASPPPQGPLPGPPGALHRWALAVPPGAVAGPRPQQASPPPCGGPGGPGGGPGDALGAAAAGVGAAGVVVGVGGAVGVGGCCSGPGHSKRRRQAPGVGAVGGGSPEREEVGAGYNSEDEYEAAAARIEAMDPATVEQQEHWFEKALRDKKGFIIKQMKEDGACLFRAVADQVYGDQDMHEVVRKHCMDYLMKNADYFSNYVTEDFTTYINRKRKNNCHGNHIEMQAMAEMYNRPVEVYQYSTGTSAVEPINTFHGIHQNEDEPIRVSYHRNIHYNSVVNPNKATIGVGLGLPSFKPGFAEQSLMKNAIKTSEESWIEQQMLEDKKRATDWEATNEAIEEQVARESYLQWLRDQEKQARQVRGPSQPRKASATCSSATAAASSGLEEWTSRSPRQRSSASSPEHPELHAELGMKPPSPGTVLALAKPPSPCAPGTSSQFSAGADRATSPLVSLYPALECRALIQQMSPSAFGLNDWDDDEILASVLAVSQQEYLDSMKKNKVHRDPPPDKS
Procedure, shortened: as §1

Measured: log2 ratio of Biotin-Ahx-Ub-VS probe labelling

CCCn1nccc1NC(=O)CCl
inactive: [1] 0.12 | [2] -0.199 | [4] -0.613 | [5] 0.123 | [6] 0.145 | [7] -0.396 | [8] 0.00925 | [9] -0.138
active: [3] -3.06
